This note sets out measurements from PubChem BioAssay AID2435 (The Scripps Research Institute Molecular Screening Center, 2010).

The campaign covered roughly 320,000 compounds. About 1,000 (0.31%) were called active. The sample holds actives, similar compounds and a random draw of the others, so the mix is not that of the screen.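 How the source made its calls: active means activation above the mean of all tested compounds plus 3 SD, cutoff set per screening run (cut at about 20% in these data); inactive means the rest.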

The target of the test is Oxytocin receptor (Homo sapiens) (UniProt P30559). The test is described as follows: human OXTR agonists, primary screen, fluorescence, CHO-OTR cells, Fluo-8 calcium (AID 2435).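 Further: peak over basal fluorescence ratio from a 100 s FLIPR kinetic read.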 Conditions: Fluo-8 calcium fluorescence, at 3 µM, stronger effect = higher value, normalized: DMSO 0%, oxytocin 100%.
Chain of Oxytocin receptor (Homo sapiens) (P30559 whole entry, looked up): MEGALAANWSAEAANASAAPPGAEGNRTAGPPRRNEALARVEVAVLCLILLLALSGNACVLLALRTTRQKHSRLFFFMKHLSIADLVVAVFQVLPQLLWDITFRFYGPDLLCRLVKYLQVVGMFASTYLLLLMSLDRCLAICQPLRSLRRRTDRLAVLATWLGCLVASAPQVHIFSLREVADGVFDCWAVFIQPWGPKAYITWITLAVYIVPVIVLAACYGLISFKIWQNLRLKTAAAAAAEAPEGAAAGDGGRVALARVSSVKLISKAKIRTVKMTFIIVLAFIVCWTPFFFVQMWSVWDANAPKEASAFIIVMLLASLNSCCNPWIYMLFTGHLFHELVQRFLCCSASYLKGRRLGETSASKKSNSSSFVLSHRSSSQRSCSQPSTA
With `C=C(C)CSc1nnc(-c2ccc(C)cc2)n1N`, the activation is -2.48% (inactive).

For `CCCCC(=O)NNC(=S)NC(=O)C(c1ccccc1)c1ccccc1`, the activation is 68.1% (active).

Turning to `Nc1ccc2nc3c(=O)[nH]c(=S)[nH]c3nc2c1`, the activation was 35.4% (active).

On to `CCCCCCCCCCOC(=O)Cn1c(COc2cccc(OC)c2)[n+](C)c2ccccc21`, for which the activation is 21.5% (active).

In the case of `O=C(Nc1ccc2ccccc2c1)/C(=C/c1cccc(Br)c1)NC(=O)c1ccco1`, the activation was 0.36% (inactive).

Take `Cc1ccc(S(=O)(=O)N(CC(=O)NN=C2CCN(C)CC2)c2ccc(F)cc2)cc1`: the activation was -1.6% (inactive).

`Cc1cc(C)cc(OCC(=O)NC(C)c2ccccc2)c1` (configuration not stated): the activation is -2.21% (inactive).

For `CCS(=O)(=O)N1CCCC(C(=O)NCCCN(C)Cc2ccccc2)C1` (configuration not stated), the activation is -0.22% (inactive).

On to `CCOc1ccc(C)cc1S(=O)(=O)NC1CCCCCC1`, for which the activation was -1.02% (inactive).

Consider `CCN(Cc1ccccc1)C(=O)CSc1nc(C)cc2c1C(=O)OC2`, for which the activation is 1.04% (inactive).

Turning to `O=C(O)c1ccc2c3c(cccc13)C(=O)N(OS(=O)(=O)c1ccccc1)C2=O`, the activation is 0.06% (inactive).

As to `Cc1onc(-c2ccccc2)c1C(=O)NNC(=S)NC(=O)c1ccc(F)cc1`, the activation is 32.9% (active).

Take `O=S(=O)(NCCOc1cccc2cccnc12)c1ccc(F)cc1`: the activation was 3.57% (inactive).

As for `COCCCNC(=S)NC(=O)c1ccccc1`, the activation is 0.86% (inactive).

Consider `NC(=O)c1ccsc1NC(=O)COC(=O)COc1ccc(C=O)cc1`, for which the activation was 16.4% (inactive).

On to `Cc1cccc(OCC(=O)NC(=S)Nc2ccccc2N2CCOCC2)c1`, for which the activation is -0.15% (inactive).

As for `CCNc1ccc(C(=O)OCC(=O)N2c3ccccc3NC(=O)C2(C)C)cc1[N+](=O)[O-]`, the activation was -1.03% (inactive).

Turning to `Nc1c(C(=O)c2cccs2)sc2nsc(SCCN3CCCCC3)c12`, the activation was 50.2% (active).

Consider `Cc1ccc(-c2nn(-c3ccccc3)cc2/C=N/NC(=O)c2ccc3c(c2)OCO3)cc1`, for which the activation was -1.39% (inactive).

Consider `O=C(C1CCCN1S(=O)(=O)c1ccc(Br)cc1)N1CCOCC1` (configuration not stated), for which the activation is -0.61% (inactive).

For `N#C/C(=C/c1ccc(N2CCCCC2)o1)C(=O)NCCc1c[nH]c2ccccc12`, the activation was 27.2% (active).

With `CN1C(=O)c2cccc3c(N)ccc(c23)C1=O`, the activation was 84.9% (active).

Take `COc1ccc(-c2csc3ncnc(N4CCN(S(=O)(=O)c5ccccc5C#N)CC4)c23)cc1`: the activation is -0.22% (inactive).

`COc1cc(OC)c(-n2cc(-c3ccc(Cl)cc3)[nH]c2=O)cc1Cl`: the activation was 42.2% (active).

On to `CCCCOc1ccc(CON(C(C)=O)C(C)=O)cc1Cl`, for which the activation was -0.28% (inactive).

As for `C=CCNC(=O)/C=C/c1ccc(C(C)C)cc1`, the activation was -2.22% (inactive).

As for `O=[N+]([O-])c1ccccc1N/N=C1\CCc2ccccc21`, the activation was 1.32% (inactive).

Turning to `Cc1ccc(CNC(=O)c2cccc3c2C(=O)c2ccc(N4CCC(C)CC4)cc2S3(=O)=O)cc1`, the activation was 40.5% (active).

Regarding `CC1CCCN(CCCNC(=O)CN2C(=O)COc3ccc(S(=O)(=O)N4CCOCC4)cc32)C1` (configuration not stated), the activation was 0.7% (inactive).

As to `Cc1cc(N)n2nc(-c3ccc(C(C)(C)C)cc3)cc2n1`, the activation was -1.18% (inactive).

Turning to `Cc1ccccc1NC(=O)NCC1CCN(Cc2cccc(Cl)c2)CC1`, the activation was 1.57% (inactive).

For the molecule `Cc1ccc(OCC(=O)NNC(=S)NCc2ccccc2)cc1`, the activation is -1.15% (inactive).

On to `COc1cccc(CNC(=O)c2nnn(CC(=O)Nc3cc(Cl)ccc3C)c2N)c1`, for which the activation is 2.37% (inactive).

For `CN(C)CCCN(C(=O)c1ccc(S(=O)(=O)N2CCCCCC2)cc1)c1nc2ccc(Br)cc2s1`, the activation was 20.8% (active).

In the case of `O=C(Cc1c(F)cccc1Cl)Nc1ncc([N+](=O)[O-])s1`, the activation was 8.99% (inactive).

Take `O=c1[nH][nH]c(C(F)(F)F)c1C=NCc1ccccc1Cl`: the activation is 1.38% (inactive).

For `CSc1nnc(SCc2nc3sc(C(=O)O)c(C)c3c(=O)[nH]2)s1`, the activation was 6.08% (inactive).

As for `CN(C)c1ccc(/C=C2\NC(=S)N(Cc3ccccc3)C2=O)cc1`, the activation was 51.8% (active).

As for `CC1=CC=CC2=N/C(=N\S(=O)(=O)c3ccc(F)cc3F)c3ccccc3CN12`, the activation is -2.27% (inactive).

Regarding `COc1ccccc1NC(=O)/C=C/C(N)=O`, the activation was 0.46% (inactive).

For `Cc1ccc(C(=O)Cc2nnc(C)s2)cc1`, the activation is -0.26% (inactive).

Regarding `CN(C)c1ccc(C=C2C(=O)OC3(CCCC3)OC2=O)cc1`, the activation was 3.44% (inactive).

Consider `CCCCc1nc(NCCN)c(C#N)c2c1CSC(C)(C)C2`, for which the activation was 7.89% (inactive).

Regarding `CN(C)S(=O)(=O)c1ccc(NC(=O)N2CCOCC2)cc1`, the activation is -0.79% (inactive).

Turning to `COc1ccc(OC)c(NC(=S)N2CCc3ccccc3C2)c1`, the activation is -1.2% (inactive).

Regarding `O=C(Nc1ccc(-n2ccnc2P(=O)(O)c2ccccc2)cc1)c1ccccc1Br`, the activation is -0.12% (inactive).

For `O=C(Nc1ccc(O)cc1)c1ccc(NC(=O)c2ccco2)cc1`, the activation was 1.38% (inactive).

Take `CN(C)CCN(C(=O)C1=COCCO1)c1nc2ccc(Cl)cc2s1`: the activation was 1.72% (inactive).

For `CC1CCc2[nH]c3ccc(C(=O)N(C)CC(=O)Nc4cccc(F)c4)cc3c2C1` (configuration not stated), the activation is 2.82% (inactive).

Turning to `O=C(c1cccnc1)N1CCN(S(=O)(=O)c2cccs2)CC1`, the activation is 0.18% (inactive).

As for `Cc1ccc(NC(=O)CN(C)C(=O)c2cccc(S(=O)(=O)N3CCCC3)c2)cc1`, the activation is -1.01% (inactive).

On to `COc1ccc([N+](=O)[O-])cc1NCC(=O)c1ccc(C)cc1`, for which the activation was -1.36% (inactive).

For the molecule `CCOC(=O)N1CCN(C(=O)CSc2nc(=O)n3cccc(C)c3n2)CC1`, the activation is -0.13% (inactive).

Regarding `CCCn1nc2cc(C(=O)NCc3ccccc3)ccc2c1OCC`, the activation was -2.12% (inactive).

For `COc1ccc(N2CCC(N3CCN(C)C(CCO)C3)CC2)cc1` (configuration not stated), the activation was -0.23% (inactive).

For the molecule `CC(=O)c1ccc(NC(=S)NC(=O)CC(C)C)cc1`, the activation is -2.1% (inactive).

On to `CC1CCN(c2c(NCc3ccc(C(=O)NCc4ccccc4)cc3)c(=O)c2=O)CC1`, for which the activation is 0.21% (inactive).

`CC(C)C(=O)Nc1cccc(NC(=S)NC(=O)C(c2ccccc2)c2ccccc2)c1`: the activation is 4.03% (inactive).

On to `CC(C)Oc1c(Br)cc(Br)cc1/C=N/NC(N)=S`, for which the activation is -1.11% (inactive).

Regarding `COC(=O)C1(S(=O)(=O)C2(C(=O)OC)CCCC2)CCCC1`, the activation is -0.45% (inactive).

With `CN(C)CCCN(C(=O)c1ccc(S(=O)(=O)N2CCCCCC2)cc1)c1nc2cc3c(cc2s1)OCCO3`, the activation was 3.02% (inactive).

With `CCCc1nc2c(c(=O)c3ccccc3n2C)c(=O)n1C1CCCCCC1`, the activation was 52.1% (active).
